Experimental data from PubChem BioAssay AID2685 (National Center for Advancing Translational Sciences (NCATS), 2010).
Out of some 320,000 compounds screened, about 2,100 (0.66%) were called active. Roughly 53% stayed inconclusive and do not appear here. The call rests on the fitted dose curve; in most records, active means well fitted inhibition curve with a large enough effect in the signal ratio, with a control signal flat (not every such curve was filed as active); inconclusive means small, poorly fitted or top-dose-only effect, or effect the other way, or a change in a side signal; inactive means flat fitted curve, though single readings scatter; the % refers to the signal ratio. The full list was thinned out, with actives kept by preference.

Test: qHTS Assay for Lipid Storage Modulators in Drosophila S3 Cells;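 on cell number change: cells counted by Cell Tracker Red CMTPX staining in the red channel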; on lipid storage change, negative = inhibition: on the % scale 0 is the no-effect control and ±100 the full control effect
Settings: BODIPY lipid droplet fluorescence, 18-24 h, cells fed with added oleic acid; cell number change: measured here: cell count max response; series mostly up to 46.1 µM; lipid storage change, negative = inhibition: at the top concentration
Method in brief: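 Laser-scanning cytometry quantifies lipid droplet accumulation (500–530 nm total intensity; droplet/cell object ratio) in oleic acid-fed (400 uM added) Drosophila S3 cells treated with a concentration series. 20 uM Triacsin C defined 100% inhibition.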
Potency means the concentration at half of the fitted maximal effect.

Row | SMILES | Potency | cell number change [%] | lipid storage change, negative = inhibition | outcome
1 | Cc1cccc(NC(=O)CN2C(=O)N/C(=C\c3ccc(-c4cccc(C(=O)O)c4)o3)C2=O)c1 |  | -0.725 | 0.48% (inactive) | 
2 | COc1ccccc1NS(=O)(=O)c1ccc2oc(SC(C)C(=O)N3CCNC3=O)nc2c1 (stereo not given) |  | -7.72 | 3.7% (inactive) | 
3 | CCN1CCCC1CNC(=O)c1cn(C)c2ccc(S(=O)(=O)N3CCCCCC3)cc2c1=O (stereo not given) |  | 3.92 | -0.86% (inactive) | 
4 | COc1ccc([C@@H]2[C@@H]3C(=O)N(C(C)(C)C)C(=O)[C@@H]3[C@]3(Cc4ccc(Cl)cc4)C(=O)N(c4ccc(OC)cc4)C(=O)N23)cc1 |  | 16 | 11.9% (inactive) | 
5 | CC(=O)C1=C(O)C(=O)N(CCN2CCOCC2)C1c1ccccc1 (stereo not given) | 20.6 µM (active) | 1.7 |  | 
6 | CCOc1ccc(-n2c(N)c(C(=O)NCc3ccco3)sc2=S)cc1 |  | 1.94 | -2.67% (inactive) | 
7 | Cc1ccc(/C=C(\C#N)C(=O)NCc2ccco2)o1 |  |  | 4.22% (inactive) | 
8 | COc1ccc(Cl)cc1NC(=O)CCn1c(=O)oc2ccccc21 |  |  |  | inactive
9 | CCC(C)c1ccc(S(=O)(=O)Nc2cccnc2)cc1 (stereo not given) |  | -23.6 |  | inactive
10 | O=c1[nH]cnc2sc3c(c12)CCC3 |  | 25.4 |  | inactive
11 | CCC(C)Nc1nc2c(C)cccn2c(=O)c1C=Nc1ccc(OC)cc1 (stereo not given) |  |  |  | inactive
12 | NC1=NC(=O)C(CC(=O)c2ccc(Cl)cc2)S1 (stereo not given) |  | -1.82 |  | inactive
13 | CCOC(=O)CC1(c2ccccc2)CCOC(C)(C)C1 (stereo not given) |  | 5.31 | -20% (inactive) | 
14 | COc1ccc(-c2cc(C(=O)O)[nH]n2)cc1OC | 18.4 µM (active) | -22.4 |  | 
15 | CCOC(=O)c1sc2ccc(S(=O)(=O)N3CCOCC3)cc2c1N |  | -11.9 | -16.1% (inactive) | 
16 | CC12CCC(C(=O)Nc3ccccc3)(C(Br)C1=O)C2(C)C (stereo not given) |  | -7.13 | -1.99% (inactive) | 
17 | Cc1ccc(N2CC(C(=O)NCCS(=O)(=O)N3CCN(c4ccc(F)cc4)CC3)CC2=O)cc1 (stereo not given) | 2.06 µM (active) | -2.39 |  | 
18 | Cc1cc(OC(C)C(=O)NNC(=O)Nc2ccc(F)cc2F)cc(C)c1Cl (stereo not given) |  | 12.3 | -7.22% (inactive) | 
19 | COc1ccc(OC)c(Cc2nnc(CCC(=O)NC3CCCCC3)o2)c1 |  | -6.11 | -8.81% (inactive) | 
20 | Cc1cc(C)cc(NC(=O)CSc2ccc(-c3ccccn3)nn2)c1 |  | 2.31 | -5.08% (inactive) | 
21 | CCC1(C)CC(CC(=O)O)(c2ccccc2OC)CCO1 (stereo not given) | 29.1 µM (active) | -13.5 |  | 
22 | CCN(CC(=O)Nc1ccc(OC)cc1)C(=O)CCS(=O)(=O)c1ccc(C)cc1 |  | 4.09 | -1.53% (inactive) | 
23 | O=c1c(Cl)c2oc3ccccc3nc-2c2ccccc12 | 11.6 µM (active) | 13.2 |  | 
24 | CC(C)(C)OC(=O)N/N=C/c1cccc([N+](=O)[O-])c1 |  | 14.2 | -1.02% (inactive) | 
25 | CC(C)(C)OC(=O)NCCCCCO |  | -1.04 | 4.7% (inactive) | 
26 | CN(C)CCOCCOc1ccccc1-c1ccccc1 |  | -9.8 | -6.88% (inactive) | 
27 | CCOC(=O)C1=C(CN2CCSCC2)NC(=O)NC1c1cccc([N+](=O)[O-])c1 (stereo not given) |  | -8.36 | 7.96% (inactive) | 

Row | SMILES | Potency | cell number change [%] | lipid storage change, negative = inhibition | outcome
28 | CCN(Cc1ccccc1)S(=O)(=O)c1ccc(C(=O)N(CCCN(C)C)c2nc3cc(OC)ccc3s2)cc1 |  | 7.95 | 11.6% (inactive) | 
29 | COCc1nnc(NS(=O)(=O)c2c(C)cc(C)cc2C)s1 | 18.4 µM (active) | -24.8 |  | 
30 | COc1cc(C=O)ccc1OCC(=O)Nc1ccccc1N1CCOCC1 | 2.59 µM (active) | -24.3 |  | 
31 | Cc1cccc(OCC(=O)N2CCN(C(=O)c3ccc([N+](=O)[O-])cc3)CC2)c1 |  | 2.07 |  | inactive
32 | Cc1ccc(NC(=O)CSc2ccccc2NC(=O)c2ccccc2Cl)cc1Cl |  | 13.7 | 8.64% (inactive) | 
33 | Cc1ccc(C(=O)C[n+]2cc(Br)cc(Br)c2)cc1[N+](=O)[O-] |  | 11.3 |  | inactive
34 | COc1ccc(NC(=O)Nc2ccc(C(=O)N3CCOCC3)cc2)cc1OC |  | -17.3 | -17% (inactive) | 
35 | Cc1cc(=O)[nH]c(SCC(=O)c2ccc3c(c2)NC(=O)CO3)n1 |  | 4.71 | 1.83% (inactive) | 
36 | Cc1cc(C)c(-c2csc(NC(=O)/C=C/c3cccs3)n2)c(C)c1 | 16.4 µM (active) | -27.5 |  | 
37 | COc1cc2c(cc1OC)C(C(=O)NCc1cccnc1)C(c1cccnc1)N(C)C2=O (stereo not given) |  | -0.81 | 3.13% (inactive) | 
38 | COC(=O)COc1coc(CN2CCN(c3cccc(Cl)c3)CC2)cc1=O |  | 12.5 |  | inactive
39 | N#Cc1cc2c(nc1Cl)CCC2 |  | 0.397 | 16.3% (inactive) | 
40 | Cc1nn(-c2ccccc2)c(=S)n1-c1ccccc1 | 32.6 µM (active) | -7.47 |  | 
41 | CCc1nccn1S(=O)(=O)c1cc(OC)ccc1OC |  |  | 12.7% (inactive) | 
42 | CCN(CC)CCNC(=O)c1cn(CC)c2cc(N3CCN(C(=O)c4ccco4)CC3)c(F)cc2c1=O |  | 3.39 | -9.28% (inactive) | 
43 | COc1ccc(Cl)cc1NC(=O)COC(=O)CNC(=O)c1ccc([N+](=O)[O-])c(C)c1 |  | 7.48 | -1.38% (inactive) | 
44 | COc1ccc(C(C)=O)cc1COC(=O)c1cc2ccccc2cc1O | 20.6 µM (active) | -9.52 |  | 
45 | C(=N\Nc1nc2ccccc2[nH]1)/c1ccccc1 |  | -28.7 | -24.3% (inactive) | 
46 | O=C(Nc1ccc(F)cc1)C(c1ccccc1)N1CCN(C(=O)c2ccco2)CC1 (stereo not given) |  |  |  | inactive
47 | O=C(Nc1ccccc1Cl)/C(Cl)=C(\Cl)S(=O)c1ccccc1 (stereo not given) | 4.61 µM (active) |  |  | 
48 | COc1ccccc1NC(=O)CC(NC1CCCCC1)C(=O)O (stereo not given) |  | 3.03 | 3.12% (inactive) | 
49 | CC(=O)c1ccc(NC2OC(CO)C(O)C(O)C2O)cc1 (stereo not given) | 32.6 µM (active) | -9.97 |  | 
50 | Cc1ccc(S(=O)(=O)NNC(=O)c2csnn2)cc1 |  |  | -10.6% (inactive) | 
51 | Cc1csc(N(C(=O)Cc2ccccc2F)c2ccccc2)n1 |  | 3.81 | 12.9% (inactive) | 
52 | Cc1cc(C)cc(N(CC(=O)NC2CCCCC2)C(=O)c2csnn2)c1 | 6.51 µM (active) | 3.85 |  | 
53 | N#Cc1ccc(C[C@@H](NS(=O)(=O)c2ccc(C(=O)O)cc2)C(=O)O)cc1 |  | 17.7 | 16.5% (inactive) | 
54 | CC(=C/c1ccco1)/C=N/NC(=O)c1nnn(-c2nonc2N)c1CN(C)C |  |  |  | inactive
